Experimental data as given in PubChem BioAssay.

Biological target: Alpha-2C adrenergic receptor (Homo sapiens) (UniProt P18825)
Assay: modulators of alpha2C/GIRK thallium flux, primary screen, cell-based, HEK293 alpha2C/GIRK1/2 (AID 624);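 note: slope of fluorescence ratio to pre-addition baseline per second over 15 to 24 s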
Settings: thallium flux BTC fluorescence, at 10 µM, actives lie on both sides;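 active = fluorescence slope after compound addition differing from the mean of all screened samples at 99.7% confidence, in either direction; inactive = the rest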

Alpha-2C adrenergic receptor (Homo sapiens), sequence (P18825 whole entry, looked up): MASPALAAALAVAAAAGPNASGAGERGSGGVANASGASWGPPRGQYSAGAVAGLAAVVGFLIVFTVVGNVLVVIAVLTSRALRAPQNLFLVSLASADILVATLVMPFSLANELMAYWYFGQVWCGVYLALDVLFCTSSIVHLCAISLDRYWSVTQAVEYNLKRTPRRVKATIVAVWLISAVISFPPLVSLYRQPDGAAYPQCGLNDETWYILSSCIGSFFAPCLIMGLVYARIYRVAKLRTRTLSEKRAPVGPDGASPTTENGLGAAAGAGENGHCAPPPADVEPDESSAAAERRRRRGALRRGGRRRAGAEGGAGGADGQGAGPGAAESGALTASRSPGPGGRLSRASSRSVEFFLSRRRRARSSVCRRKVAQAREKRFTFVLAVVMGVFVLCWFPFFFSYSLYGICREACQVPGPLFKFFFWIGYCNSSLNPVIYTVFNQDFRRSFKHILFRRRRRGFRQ

slope, inactive:
COc1ccccc1CCNC(=O)C1CCCO1 (stereo not given) 0.00423
CSc1ccccc1NC(=O)C1CCCO1 (stereo not given) 0.00731
Cn1c(=O)cc(OCCCC(=O)N2CCCCC2)c2ccccc21 0.00683
CCCc1[nH]nc2c1C(c1cn[nH]c1-c1ccc(F)cc1)C(C#N)=C(N)O2 (stereo not given) 0.00672
CN1C(=S)SC(C)(NO)C1(C)C (stereo not given) 0.00444
O=C(NCc1ccc2c(c1)OCO2)C1CCC(CNc2c(N3CCCCC3)c(=O)c2=O)CC1 (stereo not given) 0.00656
CC(C)(CO)NC(=O)CCCOc1ccc(Cl)cc1Cl 0.00385
CN(C(=O)C1CCOC1)c1nnc(-c2cccnc2)s1 (stereo not given) 0.0059
COc1ccc(OC)c2[nH]c(=O)c(CCNC(=O)CC(C)C)cc12 0.00505
COc1ccc(S(=O)(=O)N2CCCC2C(=O)Nc2ccc(O)cc2)cc1 (stereo not given) 0.00566
CCN(CC)Cc1nc2c(c(=O)[nH]1)C1(CCCCC1)Cc1ccccc1-2 0.00352
COc1ccc(NC(=O)C2CCCCN2S(=O)(=O)c2ccc(F)cc2)cc1 (stereo not given) 0.00664
CCOC(=O)c1c(NC(=O)c2cccs2)sc2c1CCN(C(=O)OCC)C2 0.0082
Cc1c(NC(=O)c2ccc(COc3ccc4ccccc4c3)o2)c(=O)n(-c2ccccc2)n1C 0.0029
CCOc1ccccc1N(C(=O)c1ccco1)C(C(=O)NC1CCCC1)c1cccnc1 (stereo not given) 0.00563
CCn1cc(C(=O)NCc2ccccc2OC)c(=O)c2cc(S(=O)(=O)N(C)C)ccc21 0.00524
CC1CCCN(C(=O)CN2CCN(C(=O)c3ccco3)CC2)C1 (stereo not given) 0.00367
N#Cc1nc(COc2ccccc2Cl)oc1N1CCCCCC1 0.00512
Cc1nc2sc(C(c3cccc(F)c3)N3CCC(C)CC3)c(O)n2n1 (stereo not given) 0.00644
CC1CCCN(c2ccc(C(=O)NCc3cccs3)cn2)C1 (stereo not given) 0.00612
O=C(C1CCC(CNS(=O)(=O)c2cccc3cccnc23)CC1)N1CCCC1 (stereo not given) 0.00608
O=C1c2ccccc2C(Nc2ccc3c(c2)OCO3)N1Cc1ccc2c(c1)OCO2 (stereo not given) 0.00394
NC(=O)C1CCN(C(=O)c2cc3n(n2)C(C(F)(F)F)CC(c2ccco2)N3)CC1 (stereo not given) 0.00594
O=C(Cn1ncc2c1-c1ccccc1OC2)Nc1ccc(Cl)cn1 0.00703
O=C(NC1CCCCC1)C(c1ccc(Cl)cc1)N(C(=O)c1cnccn1)c1ccc2c(c1)OCO2 (stereo not given) 0.00597
COc1ccc(NC(=O)c2cnc3n(c2=O)CCS3)cc1OC 0.00659
COc1ccccc1N1CCN(C(=O)CSc2nc3ncnc(N)c3[nH]2)CC1 0.00625
CC(C)(C)c1nc(CN2CCOCC2)ccc1O 0.0093
Cc1ccccc1C(=O)NC1CCN(Cc2nnnn2Cc2ccccc2)CC1 0.00483
COCCn1c(C)c(C(=O)O)sc1=S 0.00261
Cc1sc2nc(SCC(=O)N3CCN(CCO)CC3)n(-c3ccccc3)c(=O)c2c1C 0.00574
O=C(c1ccco1)N1CCN(c2nc(C(F)(F)F)nc3c2nnn3Cc2ccccc2)CC1 0.00661
Cc1ccccc1CN1CCN(C(=O)c2cccc(F)c2)CC1 0.00429
CCOC(=O)c1c(COC(=O)c2ccco2)nc2ccccc2[n+]1[O-] 0.00397
COC(=O)CCCCC(=O)C1C(=O)CC(C)(C)C(C(=O)OC)C1=O (stereo not given) 0.00358
COCCn1c(CN2CCN(c3ccccc3F)CC2)nc2c1c(=O)n(C)c(=O)n2C 0.00711
CC(C)(C#N)Nn1cnnc1 0.00429
CCC(C)(C(=O)NC1CCCC1)N(Cc1cccs1)C(=O)Cc1cccs1 (stereo not given) 0.00631
COc1cccc(CN=CC2=C(O)CC(C)(C)CC2=O)c1OC 0.00629
Cc1[nH]c2c(C)cccc2c(=O)c1Br 0.0031
